Hit rate of the full screen: of about 190,000 compounds, about 4,100 (2.2%) were called active.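 The calls were made as follows: active = thallium flux slope and its plate-corrected score both differing from the plate sample mean at a set confidence after two filtering rounds, in either direction; inactive = the rest.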 The full list was thinned out, with actives kept by preference.
molecular target: Solute carrier family 12 member 5 (Homo sapiens) (UniProt Q9H2X9); experiment: KCC2 cotransporter modulators, thallium flux, primary screen, cell-based, HEK293 KCC2, FluoZin-2 fluorescence, MLSMR (AID 1456); details: KCC2 cells, thallium flux FluoZin-2 fluorescence; at 10 µM;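 also: slope of fluorescence scaled to starting intensity during 10 to 20 s after thallium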
Sequence (Q9H2X9 whole entry, looked up): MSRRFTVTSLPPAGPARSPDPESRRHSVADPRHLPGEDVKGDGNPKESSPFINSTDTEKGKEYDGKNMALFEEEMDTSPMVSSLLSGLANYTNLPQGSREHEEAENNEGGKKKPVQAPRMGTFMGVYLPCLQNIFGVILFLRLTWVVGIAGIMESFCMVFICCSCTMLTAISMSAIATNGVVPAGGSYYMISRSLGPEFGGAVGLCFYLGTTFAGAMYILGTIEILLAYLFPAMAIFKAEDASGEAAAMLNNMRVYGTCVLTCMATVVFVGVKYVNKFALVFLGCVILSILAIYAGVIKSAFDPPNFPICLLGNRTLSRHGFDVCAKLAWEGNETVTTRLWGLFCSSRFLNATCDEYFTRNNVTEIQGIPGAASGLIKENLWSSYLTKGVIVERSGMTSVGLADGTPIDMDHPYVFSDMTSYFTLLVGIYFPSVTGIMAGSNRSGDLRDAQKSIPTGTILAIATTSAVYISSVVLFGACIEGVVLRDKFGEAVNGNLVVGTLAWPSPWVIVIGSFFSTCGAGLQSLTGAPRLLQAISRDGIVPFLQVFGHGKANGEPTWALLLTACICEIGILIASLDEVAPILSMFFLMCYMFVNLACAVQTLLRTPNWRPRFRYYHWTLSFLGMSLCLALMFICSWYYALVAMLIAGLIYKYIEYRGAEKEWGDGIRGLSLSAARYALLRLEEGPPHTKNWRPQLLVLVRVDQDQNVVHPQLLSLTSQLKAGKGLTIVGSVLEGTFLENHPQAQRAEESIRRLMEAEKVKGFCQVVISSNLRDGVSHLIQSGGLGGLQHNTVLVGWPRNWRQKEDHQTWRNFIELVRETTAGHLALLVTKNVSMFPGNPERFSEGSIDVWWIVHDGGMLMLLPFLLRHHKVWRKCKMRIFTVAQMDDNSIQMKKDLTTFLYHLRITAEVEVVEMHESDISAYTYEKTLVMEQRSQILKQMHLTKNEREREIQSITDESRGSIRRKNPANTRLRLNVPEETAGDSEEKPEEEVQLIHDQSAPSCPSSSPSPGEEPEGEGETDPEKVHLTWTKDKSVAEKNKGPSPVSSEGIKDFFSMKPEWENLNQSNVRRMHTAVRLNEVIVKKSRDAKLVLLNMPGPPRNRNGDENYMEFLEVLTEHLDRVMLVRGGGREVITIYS

B-score of Tl+ flux slope (higher = more flux/activation; lower = inhibition), inactive:
C=CCNC(=S)NNC(=O)c1cc(Cl)ccc1OC -0.352
Cn1nc(C(F)(F)F)c(-c2ccc(F)cc2)c1NC(=O)CSCC(=O)O 0.439
CCOC(=O)N/N=C/c1cccnc1 0.0775
Cc1ccc(-c2nc(SCC(=O)Nc3ccccc3OC(F)F)c3c(C)c(C(=O)O)sc3n2)cc1 -0.62
O=C(CN1C(=O)COc2ccccc21)Nc1ccc(F)cc1 0.048
NC(=O)N1CCc2ccccc21 0.799
C(=N/Nc1cc(N2CCOCC2)nc(N2CCOCC2)n1)/c1ccccc1 -0.154
O=C(CCc1ccccc1)NCc1cccnc1 0.123
COc1ccc(Cl)cc1CSc1ncn[nH]1 -1.03
CCC(C)N1C(=S)SC(C)(C)C1N(O)C(=O)NC1CCCCC1 (stereo not given) 0.793
c1ccc2c(CSCc3nc4ccccc4[nH]3)cccc2c1 -2.07
S=c1[nH]nc(-c2cc(-c3ccsc3)n[nH]2)n1-c1ccccc1 -0.815
C[C@@H](C(=O)N1CCNCC1)n1cc(CCC(=O)O)nn1 1.43
COC(=O)C1=C(C)N=C2SC(C)C(=O)N2C1/C=C/c1ccccc1 (stereo not given) 0.122
O=C(c1cc(COc2c(F)cccc2F)on1)N1CCSCC1 -0.926
COc1cc(C=O)ccc1Oc1nnnn1-c1ccccc1 -0.736
Cc1cccc(C(=O)OCC(=O)NCC(C)C)c1O -0.558
CC(=O)c1sc(NC(=O)c2cccc3ccccc23)nc1C 3.04
Cc1ccc(C(O)P(=O)(OC(C)C)c2ccc(N(C)C)cc2)cc1 (stereo not given) 0.0994
O=C(OCN1C(=O)c2ccccc2C1=O)/C(=C\c1ccco1)NC(=O)c1ccccc1 0.982
COc1ccc(-n2cnnc2SCC(=O)Nc2cccc([N+](=O)[O-])c2)cc1 0.774
FC(F)(F)Oc1ccc(NC(=S)NCc2ccccc2)cc1 0.0182
COc1ccc(CCN2C(=O)N(c3ccc(OC)cc3)C(=O)C2CC(=O)Nc2ccc(OC)cc2)cc1 (stereo not given) 0.0027
Cc1ccc(S(=O)(=O)/N=C(/NC(=S)Nc2c(C)n(C)n(-c3ccccc3)c2=O)c2ccccc2)cc1 -0.219
O=C1CSC(=S)N1/N=C/c1ccc(O)c([N+](=O)[O-])c1 0.571
Cc1cc(C(=O)NNC(=S)NC(C)c2ccccc2)cs1 (stereo not given) -1.17
O=C(NNS(=O)(=O)c1ccccc1)c1cnn(-c2ccc(Cl)cc2)c1C(F)(F)F 0.887
O=C(C1=C(O)C(=O)N(CCOCCO)C1c1ccccn1)c1cccs1 (stereo not given) 0.0733
CCOC(=O)C1=NN(c2ccc(Cl)cc2)/C(=C/C2=NCCc3cc(OC)c(OC)cc32)S1 1.05
CCOc1ccc(NC(=S)N2CCCCCC2)cc1 -0.294
Cc1ccc(NC(=S)NC(=O)c2ccc(-c3ccccc3)cc2)c(C)c1 1.26
O=[N+]([O-])c1cccc2ncccc12 -1.11
CC(C)c1nc(SCC(=O)NC(=O)NC(C)(C)C)n[nH]1 -0.671
O=C(Nc1cccc(C(F)(F)F)c1)c1ccc(N2CCNCC2)c([N+](=O)[O-])c1 1.31
Cc1cccc(CSc2nc3c(c(=O)n2C)SCC3)c1 -0.478
Cc1nnsc1C(=O)NCc1c(F)cccc1Cl 0.221
Cc1cc(=O)[nH]c(SCC(=O)Nc2ccc(Br)cc2)n1 1.17
O=C(CN1C(=O)/C(=C/c2ccccc2F)Sc2ccccc21)NCc1cccnc1 -1.86
CC(OC(=O)c1ccccc1N1C(=O)C2C3CCC(C3)C2C1=O)C(=O)c1ccccc1 (stereo not given) 0.138
Cc1ccc(Cn2c(SCC(=O)N/N=C/c3ccccc3OCC(=O)O)nc3ccccc32)cc1 1.95
Cn1nccc1NC(=O)Nc1ccc(OC(F)(F)F)cc1 -0.213
CCNC(=S)NNC(=O)Cc1ccccc1 0.737
CC(NC(=S)Nc1ccccc1)C(c1cccs1)N1CCOCC1 (stereo not given) 0.588
CCc1nc(NCCO)c(C#N)c2c1CCCC2 -0.68
COc1cc(OC)cc(/C(N)=N/O)c1 -0.654
Cc1ccccc1NC(=O)c1ccccc1 0.272
Oc1ccc2ccccc2c1C=Nc1ccccc1 -0.244
Cn1c2ccccc2c2cc(/C=C(\NC(=O)c3ccccc3)C(=O)NCC(=O)O)ccc21 0
COc1cccc(NC(=S)NCc2ccccn2)c1 -0.247
O=C(CSc1nc2ccccc2o1)N/N=C/c1ccccc1C(=O)O 0.867
c1ccc2c(NC3C4CC5CC(C4)CC3C5)nc(N3CCOCC3)nc2c1 (stereo not given) -0.0419
O=C(CSc1nnnn1-c1ccc(O)cc1)c1ccc(F)cc1 -0.119
CCN(CC)CCCN=C(N)N 0.285
CCc1nnc(NC(=O)c2cccc(S(=O)(=O)N(C)c3ccc(OC)cc3)c2)s1 -0.265
CN1CCC(=NNC(=O)CN(c2cccc(Cl)c2)S(C)(=O)=O)CC1 0.643
O=C(NNS(=O)(=O)Cc1ccccc1)c1ccc([N+](=O)[O-])cc1 0.00978
O=C(CC1C(=O)NCCN1Cc1ccc(-c2ccccc2)cc1)NCC1CCOCC1 (stereo not given) 0.966
Cc1ccc(S(=O)(=O)N2CCN(C(=O)COC(=O)c3c(C)noc3C)CC2)c(C)c1 0.177
O=C(Cc1ccccc1)Nc1c(Cl)ccc2nsnc12 0.0149
Clc1ccc(C[n+]2cc(-c3ccccc3)n3c2CCC3)cc1 0.476
Cc1cccc(NC(=O)Nc2nnc(-c3ccccc3)o2)c1 2.01
Cc1ccc(NC(=S)NC(=O)c2ccc(-c3ccccc3)cc2)cc1 1.16
c1ccc2c(c1)OCCOCCOCCO2 -0.0153
O=C(CCCN1C(=O)/C(=C\c2ccccc2)SC1=S)Nc1ccccc1O 0.281
COc1ccccc1-n1cn[nH]c1=S 0.0347
CC(C)Oc1ccc(Cc2n[nH]c(=S)n2Cc2ccccc2)cc1Cl 0.809
O=C(NC1CC1)c1ccc2c(c1)NC(=O)c1ccccc1S2 -0.0671
O=C(/C=C/c1cccc([N+](=O)[O-])c1)NCCSCc1ccco1 0.313
Cc1coc2cc3oc(=O)c(CCC(=O)O)c(C)c3cc12 -0.564
Cc1ccc2c(c1)c1ncn(Cc3ccc(F)cc3)c(=O)c1n2C -2.08
CC(C)Cc1nc(Cl)c(C#N)c2c1CCC2 -0.778
COc1cc(CN2CCN(Cc3ccc(C)cc3)CC2)c([N+](=O)[O-])cc1OC -0.767
CCOc1cc2[nH]c(=O)n(CCC(=O)NCc3ccc(OC)cc3)c(=O)c2cc1OCC 0.0101
Nc1nnnn1CC(=O)N/N=C/c1ccc(-c2cccc(Cl)c2)o1 -0.38
O=C(NCC(c1cccs1)N1CCOCC1)c1cc(-c2ccccn2)nc2ccccc12 (stereo not given) -0.17
CC1C(=O)NC(=O)C1c1ccccc1 (stereo not given) 0.0909
O=S(=O)(c1ccc(F)cc1)N1CCN(C(=S)NC2CCCC2)CC1 -0.0466
Cc1ccc(S(=O)(=O)NC2(C(F)(F)F)NC(=O)N(CCc3ccccc3)C2=O)cc1 (stereo not given) -0.615
O=C(CSc1nnc2n1CCCN2)c1ccccc1 -0.0921
CC1CN(/C=C/C(=O)C(F)(F)F)CC(C)O1 (stereo not given) 1.01

B-score of Tl+ flux slope (higher = more flux/activation; lower = inhibition), active:
Cc1oc2nc(SCC(=O)Nc3ccc(S(N)(=O)=O)cc3)nc(NC(=O)c3ccccc3)c2c1C 6.29
C=CCNC(=S)N/N=C/c1ccc(C)s1 14
Oc1ccc2ccccc2c1N=Nc1nccs1 111
Cc1ccc(NCc2n[nH]c(=S)n2-c2ccccc2)cc1Cl 20.1
CC[C@@H](C)[C@@H](C(=O)N1CCN(C(=O)OC(C)(C)C)CC1)n1cc(CCC(=O)O)nn1 3.74
S=c1[nH]nc(-c2ccco2)n1/N=C/c1ccc(Br)s1 12.6
CCCCCC(=O)NC(=S)NNC(=O)c1ccc([N+](=O)[O-])cc1 11.7
S=C1Nc2cc(Cl)ccc2Sc2ccccc21 8.4
COC(=O)c1cccnc1NC(=S)NC(C)C 37.7
O=C(C1CCN(c2nnc(-n3cccc3)s2)CC1)N1CCc2ccccc2C1 -3.67
Cc1ccc(OCc2n[nH]c(=S)n2-c2ccc(C)cc2)cc1 13.5
CCOc1ccccc1C1CC(c2ccc(Cl)cc2)Nc2nc(N)nn21 (stereo not given) -3.62
O=C(NNC(=S)NC(=O)c1cn(-c2ccccc2)nc1-c1ccccc1)c1ccncc1 8.65
Cc1ccc(OCC(=O)N2CCN(C(=O)c3cccnc3)CC2)cc1 2.71
C=CCNC(=S)NNC(=O)COc1c(Cl)cc(Cl)cc1Cl 7.57
Cc1cccc(NS(=O)(=O)c2ccc(C)c(C(N)=O)c2)c1 4.67
CC(=O)Oc1ccccc1C(=O)Nc1ncc([N+](=O)[O-])s1 -3
CC(=O)/C(=N\Nc1ccc(Cl)cc1Cl)Sc1cccc2cccnc12 20.6
COc1cccc2sc(Nc3nc(C)c(C(C)=O)s3)nc12 16.2
COc1ccc(C2/C=C\CN(S(=O)(=O)c3cccs3)CC(=O)N2Cc2ccc(F)cc2)cc1 (stereo not given) -3.16
